# aDG glyco up – alpha-DG glycosylation activation; actives 0.22% (n = 360,000); AID 624168; activation, % at 10 µM; Pro5-aDG cells, alpha-DG glycosylation AlphaScreen (IIH6); 0% Pro5, 100% B10-LARGE cell signal;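 active means activation of at least 8% versus controls, or a plate z-score of at least 8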;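 further: Pro5 are CHO cells carrying HIG-tagged alpha-DG that lacks glycosylation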
# HSF1 activator – increases HSF-1 driven luciferase reporter signal. NIH3T3-HGL HSF-1 luciferase reporter, MG132, 8 h; 100% = twice DMSO control signal. activation, % at 9 µM. actives 1.7% (n = 300,000);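 active means mean replicate activation of at least 50% with a set share of replicates each reaching 50%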;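 further: 0% = median of the neutral control wells and 100% = twice that signal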
# HSF1 inhib – HSF1 inhibition; AID 2098; NIH3T3-HGL HSE-luciferase, MG132-induced, luminescence 8 h; hits give low values; activity change, negative = inhibition, % at 7.5 µM (by protocol); actives 0.77% (n = 300,000);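 active means more than half of replicate wells show activity change below -50%, luminescence cut by over half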;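 further: luciferase reports HSF-1 transcriptional activity via heat shock element; 0% = median of DMSO wells and -100% = zero luminescence signal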
# DYRK1A inh – inhibitors of rat Dyrk1A kinase | ADP-Glo luminescence, NFATc1 peptide | inhibition, % at 12.5 µM | actives 0.43% (n = 310,000); in the data active means inhibition above about 50%;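 further: plate controls were vehicle with enzyme for no effect and no enzyme for full effect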
# NPR1 activator – GC-A (human) enzyme activation; P16066; HEK293 GC-A cells, cGMP TR-FRET, EC30 ANP; 0% at EC30 ANP, 100% saturating ANP; activation, % at 10 µM; actives 0.14% (n = 370,000); in the data active means activation above about 40%
# NPR2 activator – GC-B (human) receptor activation | HEK293-GC-B cells, CNP EC30, cGMP TR-FRET; 0% at EC30 CNP, 100% saturating CNP | activation, % at 10 µM | actives 0.11% (n = 370,000) | AID 1920062;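 active means activation at 10 µM reaching about 35% in either raw or pattern-adjusted values, limit read from the data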
# * = called active by the depositor; nt = no result given. Hits are enriched below; roughly 2.5% of the tested compounds scored in any of these assays.
SMILES,aDG glyco up,HSF1 activator,HSF1 inhib,DYRK1A inh,NPR1 activator,NPR2 activator
CCn1c(CNC(=O)c2cccs2)nnc1SCC(=O)Nc1ccc(Cl)cc1,0,9,-3,nt,-2,4
Nc1nc(-c2ccc3ccccc3c2)cs1,0,67*,18,nt,3,-2
Cc1nc(NC(=O)c2ccccc2)sc1C1(C)CC(c2c(Cl)cccc2Cl)=NO1 (stereo unspecified),0,7,-1,3,-2,1
Cc1c(C(=O)Nc2ccccc2)csc1-c1ccccc1,0,61*,28,1,-7,2
NC(=O)c1cc2ccccc2o/c1=N\NC(=O)c1ccco1,0,-6,-1,22,-1,-1
CC(=O)Nc1cccc(NC(=O)C2CC3CCC2C3)c1 (stereo unspecified),0,-5,3,-6,-2,-2
CC(C)c1ccc(NC(=O)C(c2ccccc2)N(Cc2ccco2)C(=O)CC2NC(=O)NC2=O)cc1 (stereo unspecified),0,1,0,nt,-3,0
N#C/C(=C\c1ccc(Sc2ccc(Cl)cc2)o1)c1nc2ccccc2[nH]1,2,nt,nt,-6,3,14
COc1ccc(NC(=O)C2CCCN2C(=O)NCc2ccccc2)c(OC)c1 (stereo unspecified),0,3,-7,5,3,3
O=C(Nc1ccc(N2CCN(C(=O)c3cccs3)CC2)cc1)c1ccccc1Cl,0,-1,-5,-11,-2,-2
COC(=O)c1cn(NC(=O)CCC2CCCC2)c(=O)c2ccccc12,0,-81,-77*,6,5,-4
O=[N+]([O-])c1ccc(OCCCOc2cccc3cccnc23)cc1,0,33,13,-2,-6,0
COc1ccc(-c2csc(N3C(=O)CNC3=S)n2)cc1,0,29,8,-1,7,4
O=c1cc(NCCc2ccccc2)c2ccccc2o1,2,57*,23,nt,-1,7
Cc1ccc(NNC2CC(=O)N(c3cccc(Cl)c3)C2=O)cc1 (stereo unspecified),0,nt,nt,-3,2,-1
CC(C)c1ccc(OCCCCN2CCCCC2)cc1,1,-18,-5,3,-2,10
COCC(=O)N1CCC(Oc2ccc(C(=O)NCc3csc(C(C)C)n3)cc2)CC1,0,22,11,-5,2,3
Cc1ccc2nc3n(c(=O)c2c1)-c1cc2ccccc2cc1C(=O)NC3Cc1ccc(O)cc1 (stereo unspecified),0,nt,nt,nt,-4,15
COc1ccc(-c2nc3ccc(C(=O)NCC(OC)OC)cc3nc2-c2ccc(OC)c(OC)c2)cc1OC,0,-5,-2,-5,-3,-5
O=C(Nc1nc2ccccc2[nH]1)c1cccc([N+](=O)[O-])c1,0,45,38,13,-4,-1
Cc1ccc(C(=O)COC(=O)c2cn3ccccc3n2)cc1,0,62*,32,-2,5,9
C=CCn1c(C)cc(C(=O)COc2ccc(N(C)S(=O)(=O)c3ccc(NC(C)=O)cc3)cc2)c1C,-1,nt,nt,-1,1,4
O=C(Cc1coc2ccc3ccccc3c12)NC1CCCc2ccccc21 (stereo unspecified),0,65*,35,1,-10,-16
CSc1cccc(CN2CCC(n3nccc3NC(=O)C3CC3)CC2)c1,0,-8,3,3,7,-3
NS(=O)(=O)c1ccc(CCNC(=O)c2cc(-c3ccccc3)nc3ccccc23)cc1,0,64*,21,2,-1,-2
SMILES,aDG glyco up,HSF1 activator,HSF1 inhib,DYRK1A inh,NPR1 activator,NPR2 activator
Fc1ccc(-c2cn3cc(C(F)(F)F)cc(Cl)c3n2)cc1,0,83*,43,-7,2,-3
CCOc1ccccc1CN1CCNC(=O)C1CC(=O)NCc1nccn1CC (stereo unspecified),0,67*,20,-6,-2,-1
Cc1ccc(N2C(=O)N(CC(=O)NC(c3ccccc3)c3ccccc3)C(=O)C2C)cc1 (stereo unspecified),0,12,-5,0,0,1
Cc1cc(=O)[nH]c(N2CCOCC2)n1,0,-17,-3,-2,3,0
CC(C)c1ccc(NC(=O)C(c2ccccc2)N2CCN(C(=O)c3ccco3)CC2)cc1 (stereo unspecified),1,-2,6,-3,0,-6
CCOc1ccccc1C(=O)OCC(=O)Nc1cc(Cl)ccc1Oc1ccccc1,0,35,13,-6,7,5
COc1ccc2cc(C(=O)/C=C/c3cc(OC)c(OC)c(OC)c3)ccc2c1,0,95*,55,1,-4,-3
Cc1cc2sc(NC(=O)c3ccco3)nc2cc1Cl,0,66*,37,-1,-2,0
Cc1ccc(NC(=O)n2ncc3c(C)cccc32)cc1F,0,61*,31,-1,19,4
COC(=O)c1ccc(/C=C(\C#N)c2nc3ccccc3s2)cc1,0,22,10,-11,-3,-3
Cc1ccccc1CNS(=O)(=O)c1ccc2c(c1)C(C)(C)C(=O)N2C,0,13,-3,nt,4,-1
Cc1c(C(=O)Nc2ccccc2[N+](=O)[O-])csc1-c1ccccc1,0,61*,15,1,-3,-4
CC(C)c1ccc(/C=C2\C(=O)N(CCN3CCOCC3)C(=S)N2C)cc1,-1,66*,24,-2,-4,-2
CN(C)c1ccc(NS(=O)(=O)c2ccc(-c3csnn3)cc2)cc1,0,-33,-35,nt,1,-2
O=C(Cc1cccs1)NCc1cn2ccccc2n1,0,-8,3,0,2,6
O=C(NC1CCCCC1)C(c1ccco1)N(C(=O)c1csnn1)c1ccc(Cl)cc1 (stereo unspecified),0,-90,-89*,-2,3,-8
COc1ccc(CN2CCNC(=O)C2CC(=O)NC2CC(C)(C)CC(C)(C)C2)cc1OC (stereo unspecified),0,-79,-70*,3,1,2
Cc1csc(NC(=O)c2ccc(COc3ccc(Cl)c(Cl)c3)o2)n1,nt,nt,nt,nt,24,-2
O=C(Nc1cccc(O)c1)c1ccc(S(=O)(=O)N2CCCCCC2)cc1,0,75*,36,2,-5,-3
COc1cccc(SCc2noc(C(=O)NCc3ccccc3)c2C(=O)NCc2ccccc2)c1,0,1,-2,9,2,2
Cc1ccc(NC(=O)c2cc3c(=O)oc4ccccc4c3s2)nc1,0,97*,54,0,-1,-6
COc1cc(C(=O)Oc2ccccc2/C=N/NC(=O)c2ccc(C)cc2)cc(OC)c1OC,1,66*,32,2,-3,-2

# Assay outcomes deposited in PubChem by several laboratories.
